Measured values reported in the supplement of paper PMC7866885, “A novel bicyclic 2,4-diaminopyrimidine inhibitor of Streptococcus suis dihydrofolate reductase” (PeerJ, 2021).
± gives the standard deviation.

The molecules below were run on Streptococcus suis P1/7 (assay: percent growth relative to DMSO control; higher = less growth inhibition). Conditions: 10 µM; incubation time 18 h.
Description: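 CLSI broth microdilution: 5x10^4 CFU of Streptococcus suis (strain P1/7 or HE06) incubated with 10 µM Pathogen Box compound in cation-adjusted Mueller Hinton broth, 37 °C, 5% CO2, 18 h. Growth read as OD600 and expressed as percent of the DMSO-treated control (100%); mean ± SD of three independent experiments.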
Work on O=C(NCCc1c[nH]c2ccccc12)c1cc2ccccc2oc1=O yielded a percent growth of 74.1 ± 8.7%. Molecule O=C(Nc1nnc(-c2ccc(Cl)cc2)o1)c1cccc(C(F)(F)F)c1 has a percent growth of 2.91 ± 3.9%. With CC1CCCCN1C(=O)NCCc1coc(-c2ccc(F)cc2)n1 (stereo not given) the percent growth was 120 ± 87%. Molecule COC(=O)Nc1nc2cc(C(=O)c3ccccc3)ccc2[nH]1 has a percent growth of 74.9 ± 28%. In the case of FC(F)(F)c1cnc(Sc2nnc(-c3ccncc3)o2)c(Cl)c1, the percent growth is reported as 67.2 ± 20%. For CCOc1ccc2cc(-c3nn(C(C)(C)C)c(N)c3C(N)=O)cnc2c1, the percent growth was 83.1 ± 23%. Molecule CC(C)(C)c1cnc(NC(=O)c2ccccc2O)s1 has a percent growth of 1.61 ± 1.4%. Work on COc1cccc2c(C)nc(N=C(N)N)nc12 yielded a percent growth of 66.8 ± 52%. In the case of CC(=O)NCC1CN(c2ccc(-c3ccc(CNCc4cn[nH]n4)cc3)c(F)c2)C(=O)O1 (stereo not given), the percent growth is reported as 0.637 ± 0.99%. In the case of CCOc1ccc(OCC(=O)Nc2cc(C)cc(C)c2)cc1, the percent growth is reported as 94.3 ± 16%. OCc1ccc(-c2cncc(Nc3cccc(Cl)c3)c2)cc1 was tested, and the percent growth was 69.8 ± 33%. With COc1ccc(-c2nn(C(C)C)c3ncnc(N)c23)cc1OC the percent growth was 121 ± 74%. FC(F)(F)c1ccc(N(c2cccnc2)C2CCN(c3ccc(C(F)(F)F)cn3)CC2)cc1 gave a percent growth of 61.4 ± 12%. O=C1N(Cc2cc3ccccc3s2)CC2CN(Cc3ccccc3)CCN12 (stereo not given) gave a percent growth of 83.1 ± 18%. Work on Nc1cccnc1Nc1ccc(Cl)cc1 yielded a percent growth of 101 ± 40%. Work on COC(=O)c1c(NC(=O)c2c(F)c(F)c(F)c(F)c2F)sc2c1CCCCC2 yielded a percent growth of 85.2 ± 3%. With Cc1cc(C)c2cc(C(=O)NC3CCCCCCC3)[nH]c2c1 the percent growth was 90.1 ± 32%. O=C(Nc1nc(-c2ccccn2)cs1)c1cncn1-c1ccccc1 was tested, and the percent growth was 5.15 ± 6.6%. Work on COc1ccccc1OCCCCn1c(C2CC2)nc2ccccc21 yielded a percent growth of 102 ± 21%. For O=C(NCCN1CCCC1)c1cc(NCCN2CCOCC2)nc2ccc(Cl)cc12, the percent growth was 83.1 ± 11%. With Cc1nn2c(=O)c3c([nH]c2c1-c1ccc(Cl)cc1)CCCC3 the percent growth was 12.7 ± 22%. In the case of Brc1c(-c2ccc3c(c2)OCO3)nc2ncccn12, the percent growth is reported as 85.8 ± 20%. CC(C)c1ncc(-c2ccncc2)c([C@H]2CC[C@H](CNC(=O)c3cccnc3)CC2)n1 showed a percent growth of 125 ± 64%. Work on Cc1cccc(Cn2ccc(NC(=O)c3ccc4c(c3)OCO4)n2)c1 yielded a percent growth of 102 ± 23%. For Cc1[nH]c2ccccc2c1C(c1cccs1)N1CCN(C)CC1 (stereo not given), the percent growth was 86.1 ± 38%. For CC[C@H](CO)NCCN[C@H](CC)CO, the percent growth was 77 ± 21%. For COc1cccc(OCC(=O)c2ccc(Br)cc2)c1, the percent growth was 81.9 ± 9.6%. O=C(NC1CC1)c1ccc(N2CCC(Cc3ccccc3)CC2)nc1 showed a percent growth of 108 ± 16%. CCOc1ccccc1C(=O)Nc1cccc(-c2nc3ncccn3c2C)c1 gave a percent growth of 71.6 ± 8.8%. NCCN(C(=O)c1ccc(Cl)cc1Cl)c1ccc(OCc2ccc(Cl)cc2)cc1 was tested, and the percent growth was 25 ± 43%. CC(C)(C)OC(=O)N1CCN(c2cc(-c3ccc(Oc4ccccc4)cc3)n[nH]2)CC1 was tested, and the percent growth was 28.7 ± 42%. Molecule Nc1ncc(-c2cn[nH]c2)cc1-c1nc2cc(Cl)cnc2[nH]1 has a percent growth of 74 ± 15%. Cc1ccc(-c2nc(CN(Cc3ccccn3)C(C)C)cs2)o1 was tested, and the percent growth was 19.4 ± 34%. Cc1cc(NC(=O)c2ccc(Oc3ccc(Cl)cc3O)o2)no1 was tested, and the percent growth was 124 ± 65%. CCc1ccc(S(=O)(=O)Nc2cc(CN3CCN(CCC(C)C)CC3)ccc2C)cc1 showed a percent growth of 73.2 ± 8.1%. Work on Cc1cc(NCCc2ccccc2)nc(NC(=N)Nc2ccc(Cl)cc2)n1 yielded a percent growth of 74.4 ± 13%. Cc1cnc(CCNC(=O)c2cc(-c3ccc(Cl)cc3)cs2)[nH]1 was tested, and the percent growth was 77.5 ± 18%. COc1cccc(CC(=O)N2CCC(n3c(C)nc4ccc(F)cc43)CC2)c1 gave a percent growth of 65.2 ± 15%. O=C(NC1CC1)c1ccc(N2CCOc3ccc(Cl)cc32)s1 was tested, and the percent growth was 85.5 ± 14%. In the case of O=C([C@@H](c1ccc(Cl)cc1)c1cccnc1)N1CCN(c2ccc(C(F)(F)F)cc2)CC1, the percent growth is reported as 75.6 ± 12%.
